Assay results published in paper PMC4053984, “DNA binding specificities of the long zinc-finger recombination protein PRDM9”.

Each sequence was assayed against PRDM9Cst (Mus musculus (CAST/EiJ)) (assay: competition EMSA; competition against biotin-labeled 75-bp Hlx1 B6 oligo; 10 mM Tris pH 7.5, 50 mM KCl, 1 mM DTT, 50 ng/ul poly(dI/dC), 0.05% NP-40, crude E. coli extract 3 ul in 20 ul; 1 h with unlabeled competitor, then 4 h with biotin-labeled 75-bp Hlx1; temperature not stated; high values mean tight binding). Settings: tags: N-terminal His tag (pBAD/HisB); dsDNA, one strand shown.
PRDM9Cst (Mus musculus (CAST/EiJ)), sequence (chain, as listed by the source): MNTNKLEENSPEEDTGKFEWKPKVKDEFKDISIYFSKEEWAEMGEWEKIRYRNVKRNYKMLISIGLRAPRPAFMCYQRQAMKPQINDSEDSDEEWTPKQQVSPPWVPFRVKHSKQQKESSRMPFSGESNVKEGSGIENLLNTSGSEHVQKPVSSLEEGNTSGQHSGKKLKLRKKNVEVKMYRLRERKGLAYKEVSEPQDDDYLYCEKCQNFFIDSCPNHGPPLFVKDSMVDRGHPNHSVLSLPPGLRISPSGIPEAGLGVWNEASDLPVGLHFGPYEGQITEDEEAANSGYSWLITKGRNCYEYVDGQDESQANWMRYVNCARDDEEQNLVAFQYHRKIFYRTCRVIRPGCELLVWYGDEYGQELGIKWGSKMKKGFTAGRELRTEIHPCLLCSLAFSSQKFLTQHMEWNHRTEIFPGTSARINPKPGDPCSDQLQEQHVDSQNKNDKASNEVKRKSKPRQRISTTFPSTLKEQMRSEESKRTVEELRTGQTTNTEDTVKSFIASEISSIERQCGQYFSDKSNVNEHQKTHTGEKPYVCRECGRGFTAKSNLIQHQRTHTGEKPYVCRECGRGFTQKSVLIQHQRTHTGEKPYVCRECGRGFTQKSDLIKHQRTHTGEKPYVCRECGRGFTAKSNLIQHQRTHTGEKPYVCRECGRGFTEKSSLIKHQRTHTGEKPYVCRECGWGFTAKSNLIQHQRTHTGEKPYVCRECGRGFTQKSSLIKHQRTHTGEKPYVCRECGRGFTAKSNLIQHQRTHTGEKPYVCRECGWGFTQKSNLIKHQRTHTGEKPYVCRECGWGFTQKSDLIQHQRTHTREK

Sequence	binding signal
ATAGTGTGCAGACTTGGACCCTGTCCTTTCTTT	0.02 Bmut (0 = wild type, -1 = scrambled)
ATAGTGTGCAGATTTGGACCCTGCCCTTTCTTT	0.1 Bmut (0 = wild type, -1 = scrambled)
ATAGTGTGCAGACTTGGACCCTGCCCTTTCTTG	0.09 Bmut (0 = wild type, -1 = scrambled)
ATAGTGTGCAGACTTGGCCCCTGCCCTTTCTTT	-0.9 Bmut (0 = wild type, -1 = scrambled)
ATAGTGTGCAGACTTGGTCCCTGCCCTTTCTTT	0.1 Bmut (0 = wild type, -1 = scrambled)
ATAGTGTGCAGACTTGGACCCTGCCCCTTCTTT	0.19 Bmut (0 = wild type, -1 = scrambled)
ATAGTGTGCAGACTTGGACCCTGCCCTTTCATT	0.08 Bmut (0 = wild type, -1 = scrambled)
ATAGTGTGCAGACTTGGACCCTGCCCGTTCTTT	0.1 Bmut (0 = wild type, -1 = scrambled)
ATAGTGTGCAGACTTGAACCCTGCCCTTTCTTT	0.2 Bmut (0 = wild type, -1 = scrambled)
ATAGTGTGCAGACTTGGACCCTGCTCTTTCTTT	-0.2 Bmut (0 = wild type, -1 = scrambled)
ATAATGTGCAGACTTGGACCCTGCCCTTTCTTT	-0.4 Bmut (0 = wild type, -1 = scrambled)
ATAGTGTGCAGACTTAGACCCTGCCCTTTCTTT	-0.1 Bmut (0 = wild type, -1 = scrambled)
ATAGTCTGCAGACTTGGACCCTGCCCTTTCTTT	0.1 Bmut (0 = wild type, -1 = scrambled)
ATAGTGTGCAGACTTGGACCCCGCCCTTTCTTT	-0.1 Bmut (0 = wild type, -1 = scrambled)
ATAGTGCGCAGACTTGGACCCTGCCCTTTCTTT	-0.2 Bmut (0 = wild type, -1 = scrambled)
ATAGTGTGCAGACTTGGACCCAGCCCTTTCTTT	0.01 Bmut (0 = wild type, -1 = scrambled)
ATAGTGTGCAGACTTGGACCCTGCCCTTTGTTT	-0 Bmut (0 = wild type, -1 = scrambled)
ATATTGTGCAGACTTGGACCCTGCCCTTTCTTT	0.3 Bmut (0 = wild type, -1 = scrambled)
ATAGTGTGCAGACTTGGACCCTACCCTTTCTTT	0.1 Bmut (0 = wild type, -1 = scrambled)
ATAGTGTGCAGACATGGACCCTGCCCTTTCTTT	-0.7 Bmut (0 = wild type, -1 = scrambled)
AAAGTGTGCAGACTTGGACCCTGCCCTTTCTTT	0 Bmut (0 = wild type, -1 = scrambled)
ATAGTGTGCAGTCTTGGACCCTGCCCTTTCTTT	-0.2 Bmut (0 = wild type, -1 = scrambled)
